Results on 40 compounds are retold here after PubChem BioAssay (Tox21).

Results filed as inconclusive are left out. The source made the active and inactive calls. The call rests on the fitted dose curve; in most records, active means well fitted cell-killing curve with a large enough effect in the repeat runs; inconclusive means weak or mixed curves, or effect the other way; inactive means flat fitted curve, though single readings scatter.
On the % scale 0 is the no-effect control and ±100 the full control effect.

This experiment can be described thus: qHTS RealTime-Glo MT Cell Viability Assay in HEK293 cells - 0 hour (AID 1224880). Further: top concentration of the series differs between compounds; nearly all actives have a fitted effect of over 45% in size. The settings on record: RealTime-Glo luminescence; series mostly up to 76.8 µM; activity change, negative = cytotoxicity: at the top concentration. The source says:
U.S. Tox21 Program National Center for Advancing Translational Sciences [NCATS] NIH Chemical Genomics Center [NCGC] U.S. Environmental Protection Agency [EPA] National Institutes of Environmental Health Sciences [NIEHS] National Toxicology Program [NTP] U.S. Food and Drug Administration [FDA] Tox21 Assay Overview: Measure of cell viability is critical in the cell-base assay. Analysis of cell viability is necessary for the characterization of cell responses to cytotoxic drugs and environmental stress. A RealTime-Glo MT Cell Viability Assay to monitor cell viability in real time of continues cell culture during 40 hours of compound treatment was used to screen Tox21 10K library compounds in Hek293 cells. The RealTime-Glo MT Cell Viability Assay is a nonlytic, homogeneous, bioluminescent method to measure cell viability in real time using a simple, plate-based method. The assay involves adding NanoLuc luciferase and a cell-permeant prosubstrate to cells in culture. Viable cells reduce the proprietary prosubstrate to generate a substrate for NanoLuc luciferase. This substrate diffuses from cells into the surrounding culture medium, where it is rapidly used by the NanoLuc Enzyme to produce a luminescent signal. The signal correlates with the number of viable cells, making the assay well suited for cytotoxicity studies.
Tox21 Assay Protocol Summary: The mixture of Hek293 cell suspension and reagents were dispensed at 600cells/6 ul/well in 1536-well tissue culture treated black solid bottom plates using a Multidrop dispenser. After the assay plates were incubated at a 37 C/5% CO2 incubator for 5 hours, 23 nL of compounds dissolved in DMSO, positive and negative controls was transferred to the assay plate by a pintool work station. The plates were incubated at 37 C for 40 hours. The luminescence intensity were measured at 0h, 8h, 16h, 24h, 32h and 40h time points using ViewLux plate reader during compound treatment.
For orientation: In qHTS, concentration-response curves come from the screen itself.
Take `c1cc2ccc3cccc4ccc(c1)c2c34`: the “activity change, negative = cytotoxicity” value was -3.75% (inactive).

Consider `COc1cc(CC(C)N)cc2c1OCO2` (stereo not given), for which the “activity change, negative = cytotoxicity” value was -3.15% (inactive).

On to `CN1[C@@H]2CC[C@H]1CC(OC(=O)c1cc(Cl)cc(Cl)c1)C2` (stereo not given in full), for which the “activity change, negative = cytotoxicity” value was 19.1% [at 35.3 µM] (inactive).

Consider `CC(C)N(C(=O)COc1nnc(C(F)(F)F)s1)c1ccc(F)cc1`, for which the “activity change, negative = cytotoxicity” value was 0.916% (inactive).

Turning to `BrCC(Br)C1CCC(Br)C(Br)C1` (stereo not given), the “activity change, negative = cytotoxicity” value was -4.44% (inactive).

Regarding `Clc1cccc(SC2CCNCC2)n1`, the “activity change, negative = cytotoxicity” value was 2.81% [at 35.3 µM] (inactive).

Regarding `CCOc1ccc(C(C)(C)COCc2cccc(Oc3ccccc3)c2)cc1`, the “activity change, negative = cytotoxicity” value is 17% (inactive).

With `O=C1C(Cl)C(CCl)CN1c1cccc(C(F)(F)F)c1` (stereo not given), the “activity change, negative = cytotoxicity” value was 4.21% (inactive).

Regarding `O=[N+]([O-])c1ccc(F)c([N+](=O)[O-])c1`, the “activity change, negative = cytotoxicity” value is -25% (inactive).

Consider `CCO[C@H]1O[C@@H]2OC3(C)CC[C@H]4[C@H](C)CC[C@@H]([C@H]1C)[C@@]24OO3`, for which the “activity change, negative = cytotoxicity” value is 17.9% [at 35.3 µM] (inactive).

For `BrCCCCBr`, the “activity change, negative = cytotoxicity” value was 2.17% (inactive).

On to `OCCCBr`, for which the “activity change, negative = cytotoxicity” value is 9.9% (inactive).

With `C=CC(=O)OCC(C)O` (stereo not given), the “activity change, negative = cytotoxicity” value is 8.97% (inactive).

With `CC1(C)[C@H](C=C(Cl)Cl)[C@@H]1C(=O)O[C@@H](C#N)c1cccc(Oc2ccccc2)c1`, the “activity change, negative = cytotoxicity” value was 5.72% (inactive).

As to `C=CC(=O)OC(C)(C)C`, the “activity change, negative = cytotoxicity” value is 8.78% (inactive).

For the compound `O=C(O)C(F)(F)C(F)(F)C(F)(F)C(F)(F)C(F)(F)C(F)(F)C(F)(F)C(F)(F)C(F)(F)F`, the “activity change, negative = cytotoxicity” value was -7.77% (inactive).

Regarding `CC(C)O.CC(C)O.OCCN(CCO)CCO.OCCN(CCO)CCO.[Ti]`, the “activity change, negative = cytotoxicity” value was 12.5% (inactive).

With `CCCN(CCC)c1c([N+](=O)[O-])cc(S(C)(=O)=O)cc1[N+](=O)[O-]`, the “activity change, negative = cytotoxicity” value is -1.8% (inactive).

Consider `O=NN1CCNCC1`, for which the “activity change, negative = cytotoxicity” value is 3.42% (inactive).

Regarding `CC1Sc2c(C(=O)O)c(=O)c3cc(F)c(N4CCNCC4)cc3n21` (stereo not given), the “activity change, negative = cytotoxicity” value is 5.36% [at 35.3 µM] (inactive).

For `CN1C(=O)NC(=O)C(C)(C2=CCCCC2)C1=O` (stereo not given), the “activity change, negative = cytotoxicity” value was -2.66% [at 35.3 µM] (inactive).

As to `C(=NC1CCCCC1)=NC1CCCCC1`, the Potency entry was “inactive”.

Turning to `CCOP(=O)(OCC)O/C(=C/Cl)c1ccc(Cl)cc1Cl`, the “activity change, negative = cytotoxicity” value is 2.03% (inactive).

`CCOC(=O)C(Cl)C(C)=O` (stereo not given): the “activity change, negative = cytotoxicity” value is 5.62% (inactive).

For the compound `CCCCN=C=O`, the “activity change, negative = cytotoxicity” value is 0.78% (inactive).

With `CCN(C)N=O`, the “activity change, negative = cytotoxicity” value was -5.96% (inactive).

With `O=C(OC1CCCCC1)c1ccccc1C(=O)OC1CCCCC1`, the “activity change, negative = cytotoxicity” value was 24.4% (inactive).

Consider `COC(N)=O`, for which the “activity change, negative = cytotoxicity” value is 4.79% (inactive).

With `NS(=O)(=O)C(F)(F)C(F)(F)C(F)(F)C(F)(F)C(F)(F)C(F)(F)C(F)(F)C(F)(F)F`, the “activity change, negative = cytotoxicity” value was -10% (inactive).

For `CC(=O)c1cc2c(cc1C)C(C)(C)C(C)CC2(C)C` (stereo not given), the “activity change, negative = cytotoxicity” value is -5.93% (inactive).

Turning to `C/C=C/C=O`, the “activity change, negative = cytotoxicity” value was 6.86% (inactive).

Take `O=[N+]([O-])C(Br)(CO)CO`: the “activity change, negative = cytotoxicity” value was 1.78% (inactive).

In the case of `CCC(C)(NC(=O)c1cc(Cl)c(C)c(Cl)c1)C(=O)CCl` (stereo not given), the “activity change, negative = cytotoxicity” value is -3.49% (inactive).

`CCOP(O)OCC`: the “activity change, negative = cytotoxicity” value was -4.71% (inactive).

In the case of `CCCCCCC#N`, the “activity change, negative = cytotoxicity” value was -2.11% (inactive).

As to `CCC(Cl)CCl` (stereo not given), the “activity change, negative = cytotoxicity” value is 1.11% (inactive).

In the case of `ClCCCCBr`, the “activity change, negative = cytotoxicity” value was -4.93% (inactive).

As to `N#CCc1ccccc1`, the “activity change, negative = cytotoxicity” value was -0.978% (inactive).

`O=[N+]([O-])c1cc(C(F)(F)F)cc([N+](=O)[O-])c1Cl`: the “activity change, negative = cytotoxicity” value was -20.3% (inactive).

As for `CC(Cl)C(C)Cl` (stereo not given), the “activity change, negative = cytotoxicity” value was -0.457% (inactive).
